Reference: PubChem BioAssay AID720519 (National Center for Advancing Translational Sciences (NCATS), 2013)
Records with an inconclusive call do not appear. Entries that show only a call come without a potency. Active and inactive are the calls of the source. The call rests on the fitted dose curve; in most records, active means well fitted activation curve with a large enough effect; inconclusive means small, poorly fitted or top-dose-only effect; inactive means flat fitted curve, though single readings scatter.

Test: qHTS for Inhibitors of Cell Surface uPA Generation: Confirmatory Assay for Cherry-picked Compounds
Conditions: cell surface uPA activity generation, qHTS confirmation; series mostly up to 115 µM
In short: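 RAW 264.7 cells at 4000/well, incubated overnight, then treated with compounds. After 24 h at 37 C, viability was read by ATPlite luminescence. An increase in signal indicates blocked uPA-dependent LF entry.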
Potency means the concentration at half of the fitted maximal effect.

| Compound | Potency |
| --- | --- |
| O=C(Cc1ccccc1)Nc1ccc(NC(=O)c2ccccc2)c(Cl)c1 | inactive |
| O=c1[nH]c2c(s1)C(c1ccc(O)cc1)C1C3CCC(C3)C1S2 (stereo unspecified) | inactive |
| COCCn1nnnc1C(C(C)C)N1CCCC(C)C1 (stereo unspecified) | inactive |
| C#CCOCCOCCOCCNc1nc(N2CCOCC2)nc(N2CCN(C(=O)[C@H](CCC(=O)O)n3cc([C@@H](N)CCCCN)nn3)CC2)n1 | inactive |
| CC1Cc2nc(SCC(=O)Nc3ccc4c(c3)OCO4)n(-c3ccc(F)cc3)c(=O)c2S1 (stereo unspecified) | inactive |
| CC(C)Cn1cnc2c1c(=O)[nH]c(=O)n2Cc1ccccc1 | inactive |
| COC(=O)C1=CN(Cc2ccc(F)cc2)C=C(C(=O)OC)C1c1ccc(O)c(OC)c1 | inactive |
| CC(C)(C)OC(=O)NCCCCCNC(=O)c1[nH]cnc1C(=O)Nc1ccc(Cl)cc1 | inactive |
| C/C(=N\NC(=O)c1cccc([N+](=O)[O-])c1)c1cccnc1 | inactive |
| CCn1c(CNc2ccc(F)cc2)nnc1SCC(=O)Nc1ccccc1OC | inactive |
| CCn1nc(C)c(CNC(=O)C2CCC(=O)N(CCc3ccc(OC)cc3)C2)c1C (stereo unspecified) | inactive |
| Cc1ccc2sc(NNC(=O)c3ccc4c(c3)OCCO4)nc2c1C | inactive |
| COc1cc2c(OC(C)=O)c3c(c(-c4ccc5c(c4)OCO5)c2cc1OC)C(=O)OC3 | 2.33 µM (active) |
| Cc1ccc(S(=O)(=O)N2CCC(C(=O)OC(C)C(=O)NC3CCCCC3C)CC2)cc1 (stereo unspecified) | inactive |
| Cn1c(=O)n(CC(=O)O)c(=O)c2c1nc1n2CCCN1CCc1ccccc1 | inactive |
| O=C1C=C(NNC(=O)c2ccncc2)CC(c2ccccc2)C1 (stereo unspecified) | inactive |
